Only some compounds are listed: those with a hit (about 11% of all), similar ones and a draw of the others.
USP30 inh – inhibitors of human USP30 deubiquitinase; Q70CQ3; hit rate 5.3% among 47,000; inhibition, % at 25 µM; purified USP30, Ub-rhodamine cleavage fluorescence
USP28 block – blocks human USP28 ubiquitin-rhodamine cleavage; purified USP28, Ub-rhodamine cleavage fluorescence, 30 min; hit rate 3% among 47,000; Q96RU2; inhibition, % at 25 µM
USP17 block – inhibitors of human USP17 deubiquitinase. purified USP17, Ub-rhodamine cleavage fluorescence, 3 h. hit rate 6.5% among 47,000. AID 1645855. inhibition, % at 50 µM
Target sequence (A8MUK1 whole entry, looked up): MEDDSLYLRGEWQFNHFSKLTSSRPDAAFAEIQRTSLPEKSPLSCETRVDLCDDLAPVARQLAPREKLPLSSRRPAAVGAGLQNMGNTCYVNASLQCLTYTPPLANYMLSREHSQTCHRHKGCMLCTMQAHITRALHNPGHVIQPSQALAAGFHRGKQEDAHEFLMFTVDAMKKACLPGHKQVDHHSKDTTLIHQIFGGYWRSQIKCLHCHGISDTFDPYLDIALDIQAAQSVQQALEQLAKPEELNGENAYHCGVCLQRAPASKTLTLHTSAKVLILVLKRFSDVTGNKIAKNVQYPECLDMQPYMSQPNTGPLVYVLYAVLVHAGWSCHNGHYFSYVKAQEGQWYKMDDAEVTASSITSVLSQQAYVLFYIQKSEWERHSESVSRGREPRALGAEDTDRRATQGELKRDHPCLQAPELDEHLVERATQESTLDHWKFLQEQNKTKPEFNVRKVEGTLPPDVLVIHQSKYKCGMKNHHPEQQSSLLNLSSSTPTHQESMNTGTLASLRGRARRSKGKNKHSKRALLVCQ
An asterisk follows results filed as active; . = no result given. No stated cut-off is given here; in the data, active means inhibition above about 30%; inactive means the rest.

SMILES	USP30 inh	USP28 block	USP17 block
Cc1ccc(-c2cc(CNC(=O)COc3ccccc3F)no2)cc1	29	14	30
CCOc1ccc(CNC(=O)CCC(=O)Nc2ccc3nc(N4CCCCC4)cc(C)c3c2)cc1	3	-3	16
COc1ccc(-c2cnc([C@@H]3COCCN3Cc3nccn3C)[nH]2)cc1	-37	-6	-58
COc1cc(O)c2c(c1CC=C(C)C)OC(c1ccc(O)cc1)CC2=O (centres undefined)	-30	2	-46
O=C(NCCc1ccccc1)c1nc(-c2ccc3cc[nH]c3c2)no1	7	6	48*
CC(C)NC(=O)Cn1ccn2nc(-c3ccc(Cl)cc3)cc2c1=O	47*	18	82*
CCOc1ccc2[nH]c3c(=O)n(CCc4ccc(OC)cc4)cnc3c2c1	13	15	67*
COCCn1c(C)cc(C(=O)CN2C(=O)NC(C)(c3cccc4ccccc34)C2=O)c1C (centres undefined)	-188	-45	-34
Cc1ccc2c(Sc3ccc(Cl)cc3)c(C(=O)N3CCC4(CC3)OCCO4)[nH]c2c1	19	32*	14
CCOC(=O)C1CCN(C(=O)Cn2c(=O)cc(CC)c3c(C)nn(-c4ccc(C)cc4)c32)CC1	-11	-6	2
O=C(Cn1nnc(-c2ccc(F)cc2)n1)NCCc1ccccc1	2	4	74*
CNc1cnc(CC2CCCN(S(=O)(=O)c3cn[nH]c3)CC2)cn1 (centres undefined)	-20	-3	-8
COc1ccccc1NC(=O)c1cc(S(=O)(=O)N2CCCCC2)c(C)n1C	-7	-7	-6
CCOc1ccccc1NC(=O)Cn1c(=O)n(CCc2ccccc2)c(=O)c2c3c(sc21)CN(C(C)=O)CC3	-103	-14	-55
CC(C)c1ccc(NC(=O)c2cc(-c3cccnc3)n[nH]2)cc1	46*	37*	-1
COc1ccc(N2CCN(C3=NC(CC(=O)Nc4ccccc4)C(=O)N3)CC2)cc1 (centres undefined)	25	15	36*
CC(CNC(=O)c1cnn2c3c(cnc12)CCCC3)c1ccccc1 (centres undefined)	31*	24	13
COC(=O)CNC(=O)c1cnc(Nc2ccccc2OC)c2ccccc12	-15	9	31*
Cc1noc(C)c1CN1CC[C@H]2O[C@H](C(=O)NCc3ccco3)CC[C@H]21	-3	-2	-40
Cc1cc(=O)n(CC(=O)Nc2ccccc2)c(Nc2ccc(F)cc2)n1	63*	43*	69*
CCOc1ccc2nc(NCCc3ccc(Cl)cc3Cl)sc2c1	16	44*	11
Cc1cc2c3c([nH]c2cc1S(=O)(=O)N1CCC(C)CC1)CCCC3=O	-46	-9	-25
COC(=O)c1ccccc1NC(=O)Cn1c(=O)n(CCCC(=O)NCc2ccco2)c(=O)c2ccccc21	80*	58*	76*
COc1ccc(CC(=O)N2CCC(Nc3cccnc3)C2)cc1 (centres undefined)	-132	-19	42*
O=C(CN1C(=O)C2CCCC2=Nc2ccccc21)Nc1cccc(F)c1 (centres undefined)	-12	-12	15
SMILES	USP30 inh	USP28 block	USP17 block
CC1Cc2cc(S(=O)(=O)N3CCC(C(=O)NCc4cccs4)CC3)ccc2N1C(=O)C1CC1 (centres undefined)	-28	-13	0
Cc1ccc(C2CCCCCN2C(=O)Nc2cccc(F)c2)s1 (centres undefined)	2	-8	0
Cc1cc2n(n1)CC(C)(C(=O)NCc1ccc(F)cc1)N(Cc1ccc(Cl)cc1)C2=O (centres undefined)	2	1	-3
Fc1ccc(-c2nnc(CN3CCN(Cc4ccccc4F)CC3)o2)cc1	-13	-3	-12
Cc1cc(C)n(-c2nc3ccccc3nc2N2CCN(c3ccc([N+](=O)[O-])cc3)CC2)n1	13	2	-3
COc1ccc(NC(=O)c2[nH]nc3c2CCc2ccccc2-3)c(OC)c1	-53	11	15
Cc1ccccc1NC(=O)C1CCCN(S(=O)(=O)Cc2ccccc2)C1 (centres undefined)	23	11	32*
Cc1cccc(C(=O)Nc2ccccc2Sc2nc3c(c(=O)n(C)c(=O)n3C)n2C)c1	71*	31*	33*
CCCN1C=NS(=O)(=O)c2cc(C(=O)Nc3cc(Cl)ccc3OC)ccc21	35*	10	16
O=S(=O)(Nc1ccc(O)cc1)c1ccc2oc3ccc(S(=O)(=O)Nc4ccc(O)cc4)cc3c2c1	34*	23	54*
N#Cc1cccc(C(=O)Nc2ccc3c(N4CCCC4)ncnc3c2)c1	9	-1	1
CC1CCN(C(=O)C2CCC3(CC2)CNC(=O)c2cc(Cl)ccc2O3)CC1 (centres undefined)	-7	-15	-10
O[C@@H]1C[C@H]2CN(Cc3ccccc3)[C@H](Cc3ccccc3)CN2C1	-55	-11	-13
CCCCN1C(=O)C2C(C(=O)Nc3ccc(Oc4ccccc4)cc3)C3C=CC2(O3)C1C(=O)NC1CCCCC1 (centres undefined)	11	3	2
COc1cccc(CNC(=O)Cc2c(C)n[nH]c2C)c1	-6	-7	.
Fc1ccc(-n2cc(-c3ccncn3)cn2)c(F)c1	25	14	18
Cc1ccc(-n2nnc3c(SCc4ccccc4)ncnc32)cc1	13	5	5
COc1ccc(-n2c(CN3CCC(C(N)=O)CC3)nc3ccc([N+](=O)[O-])cc3c2=O)c(OC)c1	-65	3	-3
COC(=O)c1cc(OC)cc(O)c1OC(=O)c1c(O)cc2cc(C)oc(=O)c2c1O	-132	-36	-56
N#Cc1ccc(N2CCN(S(=O)(=O)c3ccc(Cl)cc3)CC2)cc1	31*	16	6
COc1ccc(CCNC(=O)[C@H](C(C)C)N2C(=O)N3CCc4c([nH]c5ccccc45)[C@@]3(C)C2=O)cc1OC	-12	-7	-3
CCOc1ccc2[nH]c3c(=O)n(CCC4=CCCCC4)cnc3c2c1	17	15	.
CN(C(=O)C1(c2ccccc2)CC1)c1nc2c(s1)CCc1occc1-2	-38	-4	13
COc1ccc(CN(C(=O)CN2C(=O)c3ccccc3S2(=O)=O)c2ccccc2O)cc1	-5	12	0
CC(=O)c1cccc(NC(=O)COC(=O)c2c3c(nc4ccccc24)CCC(C(C)(C)C)C3)c1 (centres undefined)	-37	-4	-19
O=C(CC(NCc1ccccn1)C(=O)O)Nc1ccc(F)cc1 (centres undefined)	-14	-5	-63
CCOC(=O)C1CCN(Cc2nc3ccc([N+](=O)[O-])cc3c(=O)n2-c2cc(OC)cc(OC)c2)CC1	-10	0	18
c1ccc(CN2CCN(c3nccn4nc(-c5ccccc5)cc34)CC2)cc1	-51	-8	-10
COc1ccc(C(NC(=O)COc2ccc(C)cc2)c2ccc(OC)c(OC)c2)cc1OC	-18	-7	.
